The entries come from a sample that favours hits as a whole.
TTR transcr act: increases transthyretin transcription | SH-SY5Y TTR promoter Gaussia luciferase, luminescence; 100% = recombinant luciferase protein wells | activation, % at 16.7 µM | 92,000 compounds, 1.3% hits | AID 1117267;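 active means activation above the mean of all tested compounds plus 3 SD, cut at about 9.5% in these data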;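 further: cells exposed to compounds for one day before reading; 0% = median of all test compound wells on the plate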
HuH7 TTR inh: HuH7 TTR transcription inhibition, counter-screen; HuH7 TTR promoter-Gaussia luciferase reporter, luminescence; shares compounds with TTR transcr act; inhibition, % at 16.7 µM; 1,100 compounds, 4% hits;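 active means average inhibition above the solvent-only control wells' mean plus 3 SD, cut at about 15% in these data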;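 further: 0% = cells with DMSO only and 100% = cells with inhibitor control FD; inhibitors lower well luminescence so higher value means more inhibition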
TTR act confirm: human TTR transcription activation, confirmation; shares compounds with TTR transcr act; SHSY5Y TTR promoter Gaussia luciferase, luminescence; 100% = purified Lucia enzyme wells, no cells; activation, % at 16.7 µM; 1,100 tested, under 10 active; AID 1117280;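 active means mean activation above a set limit taken from the earlier primary screen, cut at about 11% in these data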;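 further: 0% = DMSO-treated cells and 100% = recombinant Lucia luciferase without cells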
* marks the source's active call; other numbers are inactive results.

SMILES	TTR transcr act	others
CCOc1cc(/C=C(\C#N)C(=O)NCC2CCCO2)ccc1O (stereo not drawn)	6
O=C(NCCO)c1ccc(-c2cnc3cccnn23)cc1	0
O=C(O)CCc1ccccc1OC(=O)c1ccccc1	1
CCCNC(=O)C(Cc1ccccc1C)NC(=O)c1ccc(C(F)(F)F)cc1 (stereo not drawn)	0
CSc1nc(N)nc2c1ncn2CC(=O)N1CCN(Cc2c(C)cc(C)cc2C)CC1	-2
C=CCN1C=C(C(=O)OCC)C(=O)CC1	0
O=C(C[C@H]1C[C@H]2c3cc(NC(=O)CC4CC4)ccc3O[C@H]2[C@H](CO)O1)NCc1ccccc1F	-1
CCN(CC)C(=O)C1=C(C)N(Cc2ccc(OC)cc2)C(=O)C(CC(=O)NCc2cccc3ccccc23)C1 (stereo not drawn)	2
CC(C)CNS(=O)(=O)CC1NCc2cc3c(cc21)OCO3 (stereo not drawn)	0
O=C(NC1CCCCC1)C(c1cccc2ccccc12)n1c(=O)c(-c2ccco2)nc2ccccc21 (stereo not drawn)	0
COc1ccc(CN(C)CC(=O)Nc2ccccc2C(F)(F)F)cc1	-1
CCC(C)(C)n1nnnc1C(c1cc2cc(C)cc(C)c2[nH]c1=O)N1CCCC1 (stereo not drawn)	-2
COc1cc(C(=O)NCCCn2ccnc2)cc(OC)c1OC	-1
CCC(C)[C@H](NC(=O)Nc1ccccc1F)C(=O)O (stereo partly drawn)	9
CCC(=O)N(c1nnc(SCC(=O)NN2C(=O)NC3(CCC(C)CC3)C2=O)s1)C1CC1 (stereo not drawn)	0
CCOc1ccc(NS(=O)(=O)c2ccc3[nH]c(=O)oc3c2)cc1	2
COc1ccc(/C=N/NC(=O)c2cccc(OC(F)(F)C(F)F)c2)c(OC)c1OC	1
CC(C)N(Cc1nnc(-c2ccccc2Cl)o1)C(=O)COc1cccc(Cl)c1	-1
CC(C)(C)NC(=O)CSc1nnc(-c2ccncc2)n1Cc1ccccc1	-1
CC1(C)Oc2ccc3ccc(=O)oc3c2-c2cnoc21	-1
Cc1ccc(S(=O)(=O)N2CCCCC2)cc1C(=O)NCc1ccncc1	0
CCn1c(COc2ccc3c(c2)OCO3)nnc1SCC(=O)O	13*	HuH7 TTR inh=-5;TTR act confirm=0
O=C(Nc1ccccc1Oc1ccccc1)NC1CCCCN(Cc2ccc(Cl)cc2)C1=O (stereo not drawn)	2
CC(C)=NOCC(=O)Nn1c(COc2ccccc2)nc2ccccc2c1=O	3
Cn1cnnc1SCc1ccccc1	18*	HuH7 TTR inh=-11;TTR act confirm=0
SMILES	TTR transcr act	others
CCn1cnc2c1c(=O)n(CC(=O)O)c(=O)n2Cc1ccccc1	5
C[C@@H]1CCN(C2CC2)S(=O)(=O)c2ccc(N3CC[C@H](O)C3)cc2O1	0
Cc1nc(-c2cc(C#N)c(=O)[nH]c2C)cs1	16*	HuH7 TTR inh=-12;TTR act confirm=1
Cc1nn(C)c(C)c1/C=N/NC(=O)c1csc2ccccc12	-2
COc1ccc(N=Cc2[nH]c3ccccc3c2O)cc1	14*	HuH7 TTR inh=-1;TTR act confirm=0
O=C(CSc1nnc(-c2ccccc2)o1)NCC1CCCCC1	12*	HuH7 TTR inh=-6;TTR act confirm=-1
CCOc1ccc(N2C(=O)CSC2=S)cc1	-2
CC1(C)O[C@H]2CC(=O)OC[C@]23[C@H]2CC[C@@]4(C)[C@H](c5ccoc5)OC(=O)[C@H]5O[C@]54[C@]2(C)[C@@H](O)C[C@@H]13	-2
Cc1ccc(NC(=O)CNc2cccc(Br)c2)cc1S(=O)(=O)N1CCOCC1	-1
COc1ccc(C(=O)N2CCCc3ccccc32)cc1	6
O=C1CCC[C@H]2C[C@H](NCCc3ccncc3)CC[C@]23CCCN13	-1
CCCc1cc(=O)oc2cc(C)cc(OCC(=O)N3CCC(C(N)=O)CC3)c12	0
CCOc1nc2cnccc2n(CC(=O)Nc2ccccc2C(=O)OC)c1=O	0
Cc1cc2nc(-c3ccccc3)c(CC3CCCCC3)n2c(C)c1Br	22*	HuH7 TTR inh=-8;TTR act confirm=1
CCCCc1ccc(NC(=O)CSc2nnc(C)c(=O)n2N)cc1	0
Cc1ccc(CN2CCCCC(NC(=O)c3ccccc3C)C2=O)cc1 (stereo not drawn)	0
CCOC(=O)C1CCN(C(=O)C(CC)c2ccccc2)CC1 (stereo not drawn)	-1
COc1ccccc1-c1nnc(SCC#CCOC(=O)c2ccc(F)cc2)o1	-1
Cc1ccc(CS(=O)(=O)c2nsc(C)c2C#N)cc1	19*	HuH7 TTR inh=-3;TTR act confirm=0
O=C(NC1CCCC1)C1c2ccccc2C(=O)N1CCCN1CCOCC1 (stereo not drawn)	1
O=C(O)c1cccc(N2C(=O)c3cccc(Oc4ccc(Cl)cc4)c3C2=O)c1	4
CC(=O)Nc1cccc(-c2ccnc3c2CC(C(=O)NCc2ccc(N(C)C)cc2)O3)c1 (stereo not drawn)	0
O=C(CCN1C(=O)c2ccccc2C1=O)Nc1nc2ccccc2s1	-1
Nc1nonc1-n1nnc(C(=O)N/N=C/c2ccc(OCc3ccccc3F)cc2)c1CNc1ccccc1	0
CC(C)Oc1ccc(CNC(=S)N/N=C/c2ccc([N+](=O)[O-])cc2)cc1	2
SMILES	TTR transcr act	others
COc1cccc(NC(=O)COC(=O)c2c3c(nc4ccccc24)CCC(C)C3)c1 (stereo not drawn)	11*	HuH7 TTR inh=-3;TTR act confirm=0
COC(=O)[C@]12C[C@H](CC(=O)NCc3cccc(C(F)(F)F)c3)C(=O)N(Cc3ccc(Cl)cc3Cl)C1=C[C@H](C1CCCC1)O[C@@H]2C	0
Cn1nc2c(c1C(=O)N1CCCC(C(=O)c3cc(F)ccc3F)C1)CCCC2 (stereo not drawn)	12*	HuH7 TTR inh=-19;TTR act confirm=-1
COC(=O)c1ccc2nc(-c3cccc(Cl)c3)c(Cc3cccc(F)c3)n2c1	0
CC1CCN(C(=S)c2cn(Cc3cccc(F)c3)c3ccccc23)CC1	10*	HuH7 TTR inh=-17;TTR act confirm=0
Fc1cccc(-c2cncc(N3CCN(CCN4CCCC4)CC3)n2)c1	0
CCOc1ccccc1CN1CCNC(=O)C1CC(=O)NCCN1CCOC1=O (stereo not drawn)	0
Cc1cccc(N2CCN(S(=O)(=O)c3ccc4c(c3)CCN4C(=O)CCC(=O)O)CC2)c1C	1
CCc1nc2c(OCc3ccc(OC(F)F)cc3)cccn2c1N(C)C(=O)c1cccs1	-2
C[C@H]1CCCN1c1cccc2c1S(=O)(=O)N(C1CC1)CCCO2	-1
CCN1C(=O)[C@@H]2[C@@H](c3ccc(-c4ccc5c(c4)OCO5)cc3)N3CCCC[C@@]3(C(=O)OC)[C@@H]2C1=O	-2
C/C(=N\NC(=O)Cc1cccn1C)c1ccc2ccccc2c1	11*	HuH7 TTR inh=-20;TTR act confirm=0
CC(Oc1ccccc1)C(=O)N1CCCc2ccccc21 (stereo not drawn)	10*	HuH7 TTR inh=-16;TTR act confirm=1
CC(Oc1ccccc1)C(=O)N1CCN=C1SCc1ccccc1 (stereo not drawn)	12*	HuH7 TTR inh=29*;TTR act confirm=-2
COc1ccc(Cl)cc1NC(=O)c1cc(C2CC2)on1	-1
CC(=O)Nc1ccc(/C=C/COC(C)=O)cc1C	0
COc1ccc(C2C(C(=O)N3CCN(c4ccccc4)CC3)c3ccccc3C(=O)N2C)cc1OC (stereo not drawn)	2
CCCN(CC(=O)Nc1ccccc1OC)C(=O)CN1C(=O)NC(C)(C)C1=O	0
Cc1cc(C(=O)NNC(=O)Nc2ccc(Cl)cc2)no1	0
